Assay results reported in PubChem BioAssay (EPA / NIEHS).
Results filed as inconclusive are left out. Activity calls are given as the source filed them. How the source made its calls: active means hit-call score of the fitted dose curve at least 0.9, where 1 is the maximum; inconclusive means response in the unintended direction; inactive means score below 0.9.

Assay: ATG_M_19_TRANS: Attagene TRANS-FACTORIAL HepG2 Assay for M19 Transcription Factor (Internal Marker) (AID 2282974)
Conditions: HepG2 Attagene TRANS-FACTORIAL M19 internal marker reporter
Protocol: ATG_TRANS is a cell-based, multiplexed-readout assay that uses HepG2, a human liver cell line, with measurements taken at 24 hours after chemical dosing in a 24-well plate.ATG_M_19_TRANS is one of 30 assay component(s) measured or calculated from the ATG_TRANS assay. It is designed to make measurements of mRNA induction, a form of inducible reporter, as detected with fluorescence intensity signals by Reverse transcription polymerase chain reaction (RT-PCR) and Capillary electrophoresis technology.Data from the assay component ATG_M_19_TRANS was analyzed into 1 assay endpoint. This assay endpoint, ATG_M_19_TRANS, was analyzed in the positive analysis fitting direction relative to DMSO as the negative control and baseline of activity. Using a type of inducible reporter, measures of mRNA for gain-of-signal activity can be used to understand the background control at the transcription factor-level as they relate to the gene . Furthermore, this assay endpoint can be referred to as a secondary readout, because this assay has produced multiple assay endpoints where this one serves a background control function. To generalize the intended target to other relatable targets, this assay endpoint is annotated to the background measurement intended target family, where the subfamily is internal marker.
Human liver HepG2 cells are transiently transfected with multiple reporter transcription units (MRTUs) in 6-well plates using FuGene 6 reagent (Roche; 3 ml FuGene/1 mg DNA). The MRTU constructs are regulated by a cis-regulating element (promoter). […] A major difference between the CIS and TRANS system is that in CIS activities of endogenous TFs are measured, whereas the TRANS assay evaluates changes in activities of exogenous, chimeric NR-Gal4 proteins. […] At the end of 24 hour incubation, total RNA was isolated using TriZol reagent (Invitrogen). The isolated RNA is then reverse-transcribed using oligo(dT) primer and Mo-MLV reverse transcriptase (Invitrogen) with DNAse I (Ambion) treatment for 30 min. The one-tenth of the produced cDNA was amplified by PCR using Taq DNA polymerase (Invitrogen) and two reporter sequence-specific primers. The PCR products were fluorescently labeled by primer extension with 6-arboxyfluorescein (6-FAM) 5'-labeled reporter sequence-specific primer (2 min at 95 C, 20 s at 68 C and 10 min at 72 C) and these products were digested with 5U of HpaI (New England Biolabs) for 2h at 37 C. The fragments were purified using Qiaquick PCR columns (Qiagen), analyzed on an ABI 3130xL genetic analyzer (Applied Biosystems) with peak positions identified by using a set of X-rhodamine (ROX)-labeled MapMarker1000 molecular weight standards (BioVentures). The raw capillary electrophoresis data was processed using Attagraph software (Attagene).

SMILES	outcome
CCc1ccc(CCOc2ccc(CC3SC(=O)NC3=O)cc2)nc1 (stereo not given)	inactive
C=C(C)C(=O)OCCC(F)(F)C(F)(F)C(F)(F)C(F)(F)C(F)(F)C(F)(F)F	inactive
COCC(C)O (stereo not given)	inactive
CCC(C)(C)C1CCC(O)CC1 (stereo not given)	inactive
CCCCOCCO	inactive
NC(=O)N1C(=O)C(C(=O)c2cc(Cl)cs2)c2cc(F)c(Cl)cc21 (stereo not given)	inactive
OCCC(F)(F)C(F)(F)C(F)(F)C(F)(F)C(F)(F)C(F)(F)C(F)(F)C(F)(F)F	inactive
CCC(=C(c1ccc(O)cc1)c1ccc(OCCN(C)C)cc1)c1ccccc1	inactive
Cc1ccc(S(=O)(=O)O)c(C)c1	inactive
Nc1cccc2c(N)cccc12	inactive
ClC1=C(Cl)C(Cl)(Cl)C(Cl)=C1Cl	inactive
NC(=O)N(O)[C@@H]1C=C[C@H](Oc2cccc(Oc3ccc(F)cc3)c2)C1	inactive
O=C(O)c1ccccc1C(c1ccc(O)cc1)c1ccc(O)cc1	inactive
CCCOC(=O)c1ccc(O)cc1	inactive
C[C@@H]1C[C@H]2[C@@H]3CCC4=CC(=O)C=C[C@]4(C)[C@@]3(F)[C@@H](O)C[C@]2(C)[C@@]1(O)C(=O)COP(=O)(O)O	inactive
N#C[C@@H]1CC(F)(F)CN1C(=O)CNC1CC2CCC(C1)N2c1ncccn1 (stereo not given in full)	inactive
O=C(O)Cc1cc(I)c(Oc2cc(I)c(O)c(I)c2)c(I)c1	inactive
C#C[C@]1(O)CC[C@H]2[C@@H]3CCC4=CC(=O)CC[C@@H]4[C@H]3CC[C@@]21C	inactive
FC(F)(I)C(F)(F)C(F)(F)C(F)(F)C(F)(F)C(F)(F)I	inactive
CC#C[C@]1(O)CC[C@H]2[C@@H]3CCC4=CC(=O)CCC4=C3[C@@H](c3ccc(N(C)C)cc3)C[C@@]21C	inactive

SMILES	outcome
c1ccc2cc3c(ccc4ccccc43)cc2c1	inactive
COc1cc(CCC(=O)CC(=O)CCc2ccc(O)c(OC)c2)ccc1O	inactive
CCCCCCCCOC(=O)CCCCCCCCC(=O)OCCCCCCCC	inactive
O=C1OC2(c3ccccc31)c1cc(Br)c(O)c(Br)c1Oc1c2cc(Br)c(O)c1Br	inactive
CCCCCCCCCCCCN1CCCC1=O	inactive
Cc1cc(C)c(O)c(C)c1	inactive
Oc1cc2ccccc2c2ccccc12	inactive
CCCCC(CC)COC(=O)CCCCC(=O)OCC(CC)CCCC (stereo not given)	inactive
CCCOc1sc(C(=O)N2CCC(c3cc(CN)ccc3F)CC2)c(C)c1Br	inactive
CCCCCCCCCCCCCC[N+](C)(C)C	inactive
CN(C)C=O	inactive
CCCCCCCCCCCCc1ccccc1S(=O)(=O)O	inactive
CC(=O)NC1(c2cccc(F)c2)CCN(CC[C@@]2(c3ccc(Cl)c(Cl)c3)CN(c3ccccc3)C(=O)CO2)CC1	inactive
CCCCCCCCC(=O)O	inactive
CC1=C(/C=C/C(C)=C/C=C/C(C)=C/C(=O)O)C(C)(C)CCC1	inactive
COc1ccc([N+](=O)[O-])cc1N	inactive
CC(=O)CC(C)(C)O	inactive
CCOC(=O)CC(O)(CC(=O)OCC)C(=O)OCC	inactive
COCC(C)OCC(C)O (stereo not given)	inactive
CC(C)(C)c1cc(C(C)(C)C)c(O)c(C(C)(C)C)c1	inactive
